Compound: Cc1ccc(-c2ccc3c(ccc4sc5c(c43)NC[C@@H](C)NC5=O)n2)cn1
Experiment: kinase activity remaining relative to vehicle control; higher = less inhibition
Experimental: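 In vitro radiometric kinase profiling of the MK2 inhibitor PF-3644022 at 0.1, 1 and 10 µM against a panel of kinases (MRC International Centre for Kinase Profiling, Dundee). Read-out is % kinase activity remaining relative to the vehicle control, mean of n=2.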

UniProt O96013, sequence (O96013 whole entry, looked up): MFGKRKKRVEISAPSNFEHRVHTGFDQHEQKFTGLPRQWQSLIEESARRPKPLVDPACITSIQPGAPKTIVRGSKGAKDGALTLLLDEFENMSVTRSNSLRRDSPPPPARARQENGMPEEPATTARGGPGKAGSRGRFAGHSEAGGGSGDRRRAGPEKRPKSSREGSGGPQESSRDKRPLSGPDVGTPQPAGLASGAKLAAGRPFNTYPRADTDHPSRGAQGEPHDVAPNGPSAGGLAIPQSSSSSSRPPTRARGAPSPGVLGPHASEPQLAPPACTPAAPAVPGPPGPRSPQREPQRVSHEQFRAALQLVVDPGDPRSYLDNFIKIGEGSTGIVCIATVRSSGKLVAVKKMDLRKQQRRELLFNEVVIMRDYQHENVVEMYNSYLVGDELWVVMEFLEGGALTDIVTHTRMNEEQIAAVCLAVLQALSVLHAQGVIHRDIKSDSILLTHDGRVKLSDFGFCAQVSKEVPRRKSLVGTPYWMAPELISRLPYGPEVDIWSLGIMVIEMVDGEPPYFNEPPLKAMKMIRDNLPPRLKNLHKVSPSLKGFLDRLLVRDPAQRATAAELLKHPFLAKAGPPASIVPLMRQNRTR
UniProt Q96SB4, sequence (Q96SB4 whole entry, looked up): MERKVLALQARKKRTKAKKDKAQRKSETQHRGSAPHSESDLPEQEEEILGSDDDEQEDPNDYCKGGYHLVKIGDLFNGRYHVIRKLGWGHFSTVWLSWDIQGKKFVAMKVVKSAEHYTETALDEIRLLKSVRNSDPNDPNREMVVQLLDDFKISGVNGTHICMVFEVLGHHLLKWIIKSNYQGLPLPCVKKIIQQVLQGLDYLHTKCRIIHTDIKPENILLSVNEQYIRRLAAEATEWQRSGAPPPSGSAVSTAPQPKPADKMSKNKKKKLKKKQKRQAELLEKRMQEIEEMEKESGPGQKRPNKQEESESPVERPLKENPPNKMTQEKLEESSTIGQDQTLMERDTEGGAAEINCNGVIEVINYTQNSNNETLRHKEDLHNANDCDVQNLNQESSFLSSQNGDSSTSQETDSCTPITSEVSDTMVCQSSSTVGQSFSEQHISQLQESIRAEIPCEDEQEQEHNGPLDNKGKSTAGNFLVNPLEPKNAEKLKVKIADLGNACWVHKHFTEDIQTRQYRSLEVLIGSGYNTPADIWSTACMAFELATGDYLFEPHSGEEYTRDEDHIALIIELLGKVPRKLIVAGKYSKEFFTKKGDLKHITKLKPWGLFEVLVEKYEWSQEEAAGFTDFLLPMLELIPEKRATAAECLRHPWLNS
UniProt Q16832, sequence (Q16832 whole entry, looked up): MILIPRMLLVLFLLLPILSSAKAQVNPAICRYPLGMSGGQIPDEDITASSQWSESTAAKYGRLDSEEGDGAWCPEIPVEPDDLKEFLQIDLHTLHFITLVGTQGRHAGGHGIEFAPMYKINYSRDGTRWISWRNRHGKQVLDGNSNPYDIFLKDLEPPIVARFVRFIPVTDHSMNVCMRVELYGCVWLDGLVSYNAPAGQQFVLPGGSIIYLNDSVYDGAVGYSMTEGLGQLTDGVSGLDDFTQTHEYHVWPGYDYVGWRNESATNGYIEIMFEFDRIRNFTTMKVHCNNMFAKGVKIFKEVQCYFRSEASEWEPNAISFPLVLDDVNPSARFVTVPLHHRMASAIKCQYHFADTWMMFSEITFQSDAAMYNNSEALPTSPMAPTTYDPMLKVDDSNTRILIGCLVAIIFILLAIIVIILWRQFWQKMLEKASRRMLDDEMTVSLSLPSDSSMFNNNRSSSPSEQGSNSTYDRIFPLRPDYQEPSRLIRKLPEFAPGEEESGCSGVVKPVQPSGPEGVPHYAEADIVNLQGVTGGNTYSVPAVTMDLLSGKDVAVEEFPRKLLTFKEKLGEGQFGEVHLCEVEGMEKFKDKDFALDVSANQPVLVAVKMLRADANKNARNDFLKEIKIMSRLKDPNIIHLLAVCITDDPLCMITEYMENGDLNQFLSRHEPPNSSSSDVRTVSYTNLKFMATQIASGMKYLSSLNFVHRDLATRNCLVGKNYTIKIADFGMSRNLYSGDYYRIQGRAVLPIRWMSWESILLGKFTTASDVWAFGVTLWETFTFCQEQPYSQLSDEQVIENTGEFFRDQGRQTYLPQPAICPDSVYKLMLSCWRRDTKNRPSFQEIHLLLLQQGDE
UniProt Q99683, sequence (Q99683 whole entry, looked up): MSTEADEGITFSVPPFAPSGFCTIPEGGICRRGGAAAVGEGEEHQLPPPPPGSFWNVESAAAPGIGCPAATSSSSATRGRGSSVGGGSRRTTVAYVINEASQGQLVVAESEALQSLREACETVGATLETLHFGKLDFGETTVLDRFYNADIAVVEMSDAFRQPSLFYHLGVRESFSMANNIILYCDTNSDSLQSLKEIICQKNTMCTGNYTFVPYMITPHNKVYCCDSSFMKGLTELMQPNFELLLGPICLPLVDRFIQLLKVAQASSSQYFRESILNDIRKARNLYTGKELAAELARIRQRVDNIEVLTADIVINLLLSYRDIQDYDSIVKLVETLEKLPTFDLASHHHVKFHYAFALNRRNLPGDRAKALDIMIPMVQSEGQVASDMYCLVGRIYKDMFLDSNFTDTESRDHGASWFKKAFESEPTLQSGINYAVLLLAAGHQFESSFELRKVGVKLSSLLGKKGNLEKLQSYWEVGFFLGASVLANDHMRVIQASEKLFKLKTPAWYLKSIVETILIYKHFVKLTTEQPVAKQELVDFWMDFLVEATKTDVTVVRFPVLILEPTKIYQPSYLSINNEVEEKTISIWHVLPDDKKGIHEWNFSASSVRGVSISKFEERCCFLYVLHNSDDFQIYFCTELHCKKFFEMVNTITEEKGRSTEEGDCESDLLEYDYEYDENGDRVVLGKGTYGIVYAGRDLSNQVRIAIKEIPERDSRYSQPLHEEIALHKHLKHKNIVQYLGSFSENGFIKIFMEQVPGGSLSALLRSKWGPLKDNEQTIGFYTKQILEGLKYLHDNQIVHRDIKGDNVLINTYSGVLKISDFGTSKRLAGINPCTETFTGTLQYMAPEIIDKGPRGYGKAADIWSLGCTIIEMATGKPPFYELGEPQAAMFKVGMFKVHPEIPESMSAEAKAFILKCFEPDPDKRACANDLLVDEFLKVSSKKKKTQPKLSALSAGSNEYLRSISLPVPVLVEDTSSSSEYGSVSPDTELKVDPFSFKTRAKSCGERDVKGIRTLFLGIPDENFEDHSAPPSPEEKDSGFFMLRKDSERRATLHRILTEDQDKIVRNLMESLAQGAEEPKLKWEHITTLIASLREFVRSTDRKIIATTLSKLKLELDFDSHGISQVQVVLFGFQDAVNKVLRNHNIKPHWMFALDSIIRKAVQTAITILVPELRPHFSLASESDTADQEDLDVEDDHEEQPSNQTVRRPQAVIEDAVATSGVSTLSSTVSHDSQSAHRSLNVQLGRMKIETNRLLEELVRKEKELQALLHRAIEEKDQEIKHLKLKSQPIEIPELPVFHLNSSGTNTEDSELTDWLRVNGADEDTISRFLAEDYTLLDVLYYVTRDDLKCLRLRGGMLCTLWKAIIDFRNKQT
UniProt Q13188, sequence (Q13188 whole entry, looked up): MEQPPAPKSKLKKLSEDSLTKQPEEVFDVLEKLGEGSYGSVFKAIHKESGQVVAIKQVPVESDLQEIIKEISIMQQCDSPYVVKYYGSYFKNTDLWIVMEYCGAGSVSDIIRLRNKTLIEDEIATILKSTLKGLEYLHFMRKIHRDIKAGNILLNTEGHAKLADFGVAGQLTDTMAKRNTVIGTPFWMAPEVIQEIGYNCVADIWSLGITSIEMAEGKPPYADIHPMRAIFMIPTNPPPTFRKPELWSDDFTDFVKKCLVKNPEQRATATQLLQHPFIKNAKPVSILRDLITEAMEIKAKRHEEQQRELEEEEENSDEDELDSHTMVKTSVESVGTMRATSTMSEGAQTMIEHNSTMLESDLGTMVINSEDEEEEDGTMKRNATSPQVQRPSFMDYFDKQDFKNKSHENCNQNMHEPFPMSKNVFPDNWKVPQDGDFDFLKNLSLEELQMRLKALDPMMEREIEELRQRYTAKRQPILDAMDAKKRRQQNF
UniProt Q9NQU5, sequence (Q9NQU5 whole entry, looked up): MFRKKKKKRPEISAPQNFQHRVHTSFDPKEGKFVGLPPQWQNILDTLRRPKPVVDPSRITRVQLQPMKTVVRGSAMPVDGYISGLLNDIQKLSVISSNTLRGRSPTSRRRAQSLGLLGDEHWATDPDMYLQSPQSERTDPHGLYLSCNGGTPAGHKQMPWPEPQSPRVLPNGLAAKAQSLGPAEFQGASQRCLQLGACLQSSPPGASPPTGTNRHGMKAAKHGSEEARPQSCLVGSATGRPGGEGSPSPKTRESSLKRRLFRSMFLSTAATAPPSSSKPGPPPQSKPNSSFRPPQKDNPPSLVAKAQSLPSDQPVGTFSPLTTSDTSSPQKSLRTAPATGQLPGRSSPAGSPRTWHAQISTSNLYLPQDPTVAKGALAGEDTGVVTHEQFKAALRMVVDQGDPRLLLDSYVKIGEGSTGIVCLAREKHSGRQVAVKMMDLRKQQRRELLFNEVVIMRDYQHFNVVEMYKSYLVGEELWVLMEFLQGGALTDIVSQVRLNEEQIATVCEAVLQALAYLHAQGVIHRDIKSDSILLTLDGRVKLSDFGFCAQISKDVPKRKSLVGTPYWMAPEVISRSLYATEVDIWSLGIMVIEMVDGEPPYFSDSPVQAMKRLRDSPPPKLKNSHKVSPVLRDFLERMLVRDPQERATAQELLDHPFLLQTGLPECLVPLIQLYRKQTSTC
UniProt Q9P1W9, sequence (Q9P1W9 whole entry, looked up): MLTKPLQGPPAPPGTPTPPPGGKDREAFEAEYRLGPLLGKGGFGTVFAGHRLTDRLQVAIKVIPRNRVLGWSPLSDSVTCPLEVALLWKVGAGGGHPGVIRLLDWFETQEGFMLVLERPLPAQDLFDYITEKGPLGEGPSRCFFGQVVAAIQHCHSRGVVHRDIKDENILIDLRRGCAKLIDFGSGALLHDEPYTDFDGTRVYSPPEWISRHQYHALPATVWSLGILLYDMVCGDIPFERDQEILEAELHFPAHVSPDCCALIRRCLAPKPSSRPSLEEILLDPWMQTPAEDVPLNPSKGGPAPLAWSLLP

Row | Target | kinase activity remaining (inhibitor concentration 0.1 µM) | kinase activity remaining (inhibitor concentration 1 µM) | kinase activity remaining (inhibitor concentration 10 µM)
1 | MSK1 (UniProt O75582) | 120% | 105% | 99%
2 | GCK (UniProt P35557) | 109% | 89% | 19%
3 | BRSK2 (UniProt Q8IWQ3) | 77% | 32% | 8%
4 | PAK5 (UniProt Q9P286) | 108% | 101% | 101%
5 | DDR2 (UniProt Q16832) | 105% | 101% | 91%
6 | MNK2 (UniProt Q9HBH9) | 111% | 51% | 26%
7 | PKA | 109% | 119% | 108%
8 | MAP4K3 (UniProt Q8IVH8) | 98% | 72% | 41%
9 | ASK1 (UniProt Q99683) | 106% | 80% | 10%
10 | PAK4 (UniProt O96013) | 103% | 88% | 82%
11 | ULK1 (UniProt O75385) | 115% | 89% | 75%
12 | SIK3 (UniProt Q9Y2K2) | 98% | 99% | 73%
13 | PIM1 (UniProt P11309) | 93% | 58% | 17%
14 | BRSK1 (UniProt Q8TDC3) | 86% | 55% | 29%
15 | PIM2 (UniProt Q9P1W9) | 103% | 103% | 66%
16 | SRPK1 (UniProt Q96SB4) | 89% | 63% | 19%
17 | EPH-B1 | 113% | 106% | 106%
18 | ABL (UniProt P00519) | 120% | 113% | 76%
19 | ERK1 (UniProt P27361) | 111% | 108% | 112%
20 | p38 beta MAPK | 118% | 126% | 117%
21 | IKK epsilon | 98% | 95% | 44%
22 | MST2 (UniProt Q13188) | 131% | 135% | 100%
23 | AMPK | 93% | 38% | 9%
24 | EPH-A2 | 90% | 95% | 76%
25 | PKB beta (UniProt P31749) | 100% | 90% | 69%
26 | EPH-A4 | 99% | 103% | 78%
27 | PAK6 (UniProt Q9NQU5) | 117% | 106% | 116%
28 | TSSK1 (UniProt Q9BXA7) | 97% | 85% | 89%
29 | IKK beta | 115% | 109% | 101%
30 | PKD1 (UniProt P98161) | 96% | 96% | 48%

— the supplement of paper PMC6378613
